# Laboratory results taken from PMC11006913.
# Assays:
# Experiment in all cases: PBM; 200 nM protein, PBS
# Settings in all cases: dsDNA, one strand shown
# HESX1 [1] = target: HESX1 (Homo sapiens, UniProt Q9UBX0 95-180, R165K)
# HESX1 [2] = target: HESX1 (Homo sapiens, UniProt Q9UBX0 95-180)
# HESX1 [3] = target: HESX1 (Homo sapiens, UniProt Q9UBX0 95-180, F115L)
# SHOX = SHOX (Homo sapiens, UniProt O15266 103-189, R173C)
# HOXB9 [4] = target: HOXB9 (Homo sapiens, UniProt P17482 171-250)
# HOXB9 [5] = target: HOXB9 (Homo sapiens, UniProt P17482 171-250, R186Q)
# PROP1 [6] = target: PROP1 (Homo sapiens, UniProt O75360 56-141)
# PROP1 [7] = target: PROP1 (Homo sapiens, UniProt O75360 56-141, R99H)
# PROP1 [8] = target: PROP1 (Homo sapiens, UniProt O75360 56-141, F88S)
# HOXB6 [9] = target: HOXB6 (Homo sapiens, UniProt P17509 132-218, K202E)
# HOXB6 [10] = target: HOXB6 (Homo sapiens, UniProt P17509 132-218)
# HOXA2 [11] = target: HOXA2 (Homo sapiens, UniProt O43364 129-215, R185T)
# MSX2 [12] = target: MSX2 (Homo sapiens, UniProt P35548 130-214, R199I)
# HOXA2 [13] = target: HOXA2 (Homo sapiens, UniProt O43364 129-215, R185K)
# MSX2 [14] = target: MSX2 (Homo sapiens, UniProt P35548 130-214)
# MSX2 [15] = target: MSX2 (Homo sapiens, UniProt P35548 130-214, F161Y)
# HOXA2 [16] = target: HOXA2 (Homo sapiens, UniProt O43364 129-215, Y150S)
# HOXA2 [17] = target: HOXA2 (Homo sapiens, UniProt O43364 129-215)
# VAX1 = VAX1 (Homo sapiens, UniProt Q5SQQ9 86-172, K157R)
# PRRX1 = PRRX1 (Homo sapiens, UniProt P54821 80-166, F113S)
# Chain of PRRX1 (P54821 80-166 F113S): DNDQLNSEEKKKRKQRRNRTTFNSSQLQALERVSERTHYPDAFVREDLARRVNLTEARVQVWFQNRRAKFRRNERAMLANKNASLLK
# Chain of HOXB9 (Homo sapiens, UniProt P17482 171-250) (P17482 171-250): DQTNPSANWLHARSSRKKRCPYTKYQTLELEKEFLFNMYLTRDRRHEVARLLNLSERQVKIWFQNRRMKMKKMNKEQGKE
# Chain of HOXB6 (Homo sapiens, UniProt P17509 132-218) (P17509 132-218): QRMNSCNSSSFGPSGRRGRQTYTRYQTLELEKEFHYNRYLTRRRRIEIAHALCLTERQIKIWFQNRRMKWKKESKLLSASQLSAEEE
# Chain of SHOX (O15266 103-189 R173C): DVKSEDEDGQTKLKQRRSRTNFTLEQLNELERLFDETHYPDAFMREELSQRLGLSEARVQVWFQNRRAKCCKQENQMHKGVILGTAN
# Chain of HOXB6 (Homo sapiens, UniProt P17509 132-218, K202E) (P17509 132-218 K202E): as the sequence (P17509 132-218) above, with K71E counted along it
# Chain of HESX1 (Homo sapiens, UniProt Q9UBX0 95-180, F115L) (Q9UBX0 95-180 F115L): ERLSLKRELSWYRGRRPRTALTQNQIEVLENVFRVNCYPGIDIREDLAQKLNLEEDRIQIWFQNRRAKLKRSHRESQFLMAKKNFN
# Chain of HOXA2 (Homo sapiens, UniProt O43364 129-215, R185K) (O43364 129-215 R185K): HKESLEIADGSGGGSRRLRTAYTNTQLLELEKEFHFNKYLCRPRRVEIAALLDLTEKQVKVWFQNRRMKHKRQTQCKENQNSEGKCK
# Chain of PROP1 (Homo sapiens, UniProt O75360 56-141, F88S) (O75360 56-141 F88S): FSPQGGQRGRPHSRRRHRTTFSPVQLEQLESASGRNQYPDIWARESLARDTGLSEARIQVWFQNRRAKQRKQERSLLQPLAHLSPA
# Chain of HOXB9 (Homo sapiens, UniProt P17482 171-250, R186Q) (P17482 171-250 R186Q): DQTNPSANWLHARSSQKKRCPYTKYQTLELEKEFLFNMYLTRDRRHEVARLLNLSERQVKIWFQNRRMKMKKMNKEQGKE
# Chain of HOXA2 (Homo sapiens, UniProt O43364 129-215, R185T) (O43364 129-215 R185T): as the sequence (O43364 129-215 R185K) above, with K57T counted along it
# Chain of PROP1 (Homo sapiens, UniProt O75360 56-141) (O75360 56-141): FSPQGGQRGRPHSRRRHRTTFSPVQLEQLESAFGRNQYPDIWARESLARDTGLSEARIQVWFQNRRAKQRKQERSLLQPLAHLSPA
# Chain of HOXA2 (Homo sapiens, UniProt O43364 129-215, Y150S) (O43364 129-215 Y150S): as the sequence (O43364 129-215 R185K) above, with Y22S, K57R counted along it
# Chain of HOXA2 (Homo sapiens, UniProt O43364 129-215) (O43364 129-215): as the sequence (O43364 129-215 R185K) above, with K57R counted along it
# Chain of PROP1 (Homo sapiens, UniProt O75360 56-141, R99H) (O75360 56-141 R99H): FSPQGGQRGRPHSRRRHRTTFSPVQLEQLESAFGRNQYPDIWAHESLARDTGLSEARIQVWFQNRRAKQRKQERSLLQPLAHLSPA
# Chain of HESX1 (Homo sapiens, UniProt Q9UBX0 95-180, R165K) (Q9UBX0 95-180 R165K): as the sequence (Q9UBX0 95-180 F115L) above, with L21F, R71K counted along it
# Chain of HESX1 (Homo sapiens, UniProt Q9UBX0 95-180) (Q9UBX0 95-180): as the sequence (Q9UBX0 95-180 F115L) above, with L21F counted along it
# Chain of MSX2 (Homo sapiens, UniProt P35548 130-214) (P35548 130-214): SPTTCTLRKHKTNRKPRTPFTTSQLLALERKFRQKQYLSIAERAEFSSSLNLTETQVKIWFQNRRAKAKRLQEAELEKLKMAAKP
# Chain of MSX2 (Homo sapiens, UniProt P35548 130-214, R199I) (P35548 130-214 R199I): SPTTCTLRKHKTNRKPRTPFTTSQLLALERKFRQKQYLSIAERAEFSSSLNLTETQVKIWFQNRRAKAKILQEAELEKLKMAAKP
# Chain of VAX1 (Q5SQQ9 86-172 K157R): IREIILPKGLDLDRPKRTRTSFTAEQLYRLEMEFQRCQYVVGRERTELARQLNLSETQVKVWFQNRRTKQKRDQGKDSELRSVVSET
# Chain of MSX2 (Homo sapiens, UniProt P35548 130-214, F161Y) (P35548 130-214 F161Y): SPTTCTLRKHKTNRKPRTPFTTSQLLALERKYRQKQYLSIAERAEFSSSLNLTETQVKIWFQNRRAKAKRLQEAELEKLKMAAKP
sequence,measurement,setting,value
CCGCGTCG,binding signal,HESX1 [1],"6.63 upbm affinity estimate (log intensity, higher = more binding, comparable within an allelic series)"
same,binding signal,HESX1 [2],"6.33 upbm affinity estimate (log intensity, higher = more binding, comparable within an allelic series)"
same,binding signal,HESX1 [3],"6.48 upbm affinity estimate (log intensity, higher = more binding, comparable within an allelic series)"
ACCAGCTG,binding signal,SHOX,"7.03 upbm affinity estimate (log intensity, higher = more binding, comparable within an allelic series)"
CACTTATA,binding signal,HOXB9 [4],"10.4 upbm affinity estimate (log intensity, higher = more binding, comparable within an allelic series)"
same,binding signal,HOXB9 [5],"10.2 upbm affinity estimate (log intensity, higher = more binding, comparable within an allelic series)"
CACTTAGA,binding signal,HESX1 [1],"7.73 upbm affinity estimate (log intensity, higher = more binding, comparable within an allelic series)"
same,binding signal,HESX1 [2],"7.94 upbm affinity estimate (log intensity, higher = more binding, comparable within an allelic series)"
same,binding signal,HESX1 [3],"6.78 upbm affinity estimate (log intensity, higher = more binding, comparable within an allelic series)"
CTACTTAA,binding signal,PROP1 [6],"8.53 upbm affinity estimate (log intensity, higher = more binding, comparable within an allelic series)"
same,binding signal,PROP1 [7],"8.11 upbm affinity estimate (log intensity, higher = more binding, comparable within an allelic series)"
same,binding signal,PROP1 [8],"7.26 upbm affinity estimate (log intensity, higher = more binding, comparable within an allelic series)"
CCGGAGCC,binding signal,HOXB6 [9],"8.96 upbm affinity estimate (log intensity, higher = more binding, comparable within an allelic series)"
same,binding signal,HOXB6 [10],"8.93 upbm affinity estimate (log intensity, higher = more binding, comparable within an allelic series)"
CTAATTGC,binding signal,HESX1 [1],"12.3 upbm affinity estimate (log intensity, higher = more binding, comparable within an allelic series)"
same,binding signal,HOXB6 [9],"9.81 upbm affinity estimate (log intensity, higher = more binding, comparable within an allelic series)"
same,binding signal,HESX1 [2],"12.5 upbm affinity estimate (log intensity, higher = more binding, comparable within an allelic series)"
same,binding signal,HOXA2 [11],"13.1 upbm affinity estimate (log intensity, higher = more binding, comparable within an allelic series)"
same,binding signal,MSX2 [12],"13 upbm affinity estimate (log intensity, higher = more binding, comparable within an allelic series)"
same,binding signal,SHOX,"9.34 upbm affinity estimate (log intensity, higher = more binding, comparable within an allelic series)"
same,binding signal,HOXA2 [13],"13.5 upbm affinity estimate (log intensity, higher = more binding, comparable within an allelic series)"
same,binding signal,MSX2 [14],"14 upbm affinity estimate (log intensity, higher = more binding, comparable within an allelic series)"
same,binding signal,PROP1 [6],"11.2 upbm affinity estimate (log intensity, higher = more binding, comparable within an allelic series)"
same,binding signal,PROP1 [7],"11.5 upbm affinity estimate (log intensity, higher = more binding, comparable within an allelic series)"
same,binding signal,PROP1 [8],"7.41 upbm affinity estimate (log intensity, higher = more binding, comparable within an allelic series)"
same,binding signal,MSX2 [15],"13.6 upbm affinity estimate (log intensity, higher = more binding, comparable within an allelic series)"
same,binding signal,HESX1 [3],"7.52 upbm affinity estimate (log intensity, higher = more binding, comparable within an allelic series)"
same,binding signal,HOXA2 [16],"10.7 upbm affinity estimate (log intensity, higher = more binding, comparable within an allelic series)"
same,binding signal,HOXA2 [17],"12.6 upbm affinity estimate (log intensity, higher = more binding, comparable within an allelic series)"
same,binding signal,VAX1,"12.8 upbm affinity estimate (log intensity, higher = more binding, comparable within an allelic series)"
same,binding signal,HOXB6 [10],"11.8 upbm affinity estimate (log intensity, higher = more binding, comparable within an allelic series)"
CCAGCGCG,binding signal,HESX1 [1],"6.43 upbm affinity estimate (log intensity, higher = more binding, comparable within an allelic series)"
same,binding signal,HESX1 [2],"6.41 upbm affinity estimate (log intensity, higher = more binding, comparable within an allelic series)"
same,binding signal,HESX1 [3],"6.43 upbm affinity estimate (log intensity, higher = more binding, comparable within an allelic series)"
ACGGCTGG,binding signal,PROP1 [6],"6.59 upbm affinity estimate (log intensity, higher = more binding, comparable within an allelic series)"
same,binding signal,PROP1 [7],"6.78 upbm affinity estimate (log intensity, higher = more binding, comparable within an allelic series)"
same,binding signal,PROP1 [8],"6.67 upbm affinity estimate (log intensity, higher = more binding, comparable within an allelic series)"
GCCACTTA,binding signal,HOXB9 [4],"10.1 upbm affinity estimate (log intensity, higher = more binding, comparable within an allelic series)"
same,binding signal,HOXB9 [5],"10 upbm affinity estimate (log intensity, higher = more binding, comparable within an allelic series)"
CCAGGCCG,binding signal,HOXA2 [11],"7.21 upbm affinity estimate (log intensity, higher = more binding, comparable within an allelic series)"
same,binding signal,HOXA2 [13],"10.2 upbm affinity estimate (log intensity, higher = more binding, comparable within an allelic series)"
same,binding signal,HOXA2 [16],"10.3 upbm affinity estimate (log intensity, higher = more binding, comparable within an allelic series)"
same,binding signal,HOXA2 [17],"7.17 upbm affinity estimate (log intensity, higher = more binding, comparable within an allelic series)"
CTTCCGTC,binding signal,HESX1 [1],"6.54 upbm affinity estimate (log intensity, higher = more binding, comparable within an allelic series)"
same,binding signal,HESX1 [2],"6.45 upbm affinity estimate (log intensity, higher = more binding, comparable within an allelic series)"
same,binding signal,HESX1 [3],"6.61 upbm affinity estimate (log intensity, higher = more binding, comparable within an allelic series)"
CGGTCCAA,binding signal,SHOX,"7.18 upbm affinity estimate (log intensity, higher = more binding, comparable within an allelic series)"
CGGACCCG,binding signal,HOXB6 [9],"8.97 upbm affinity estimate (log intensity, higher = more binding, comparable within an allelic series)"
same,binding signal,HOXB6 [10],"9 upbm affinity estimate (log intensity, higher = more binding, comparable within an allelic series)"
CCCGGCGG,binding signal,PROP1 [6],"6.68 upbm affinity estimate (log intensity, higher = more binding, comparable within an allelic series)"
same,binding signal,PROP1 [7],"6.68 upbm affinity estimate (log intensity, higher = more binding, comparable within an allelic series)"
same,binding signal,PROP1 [8],"6.39 upbm affinity estimate (log intensity, higher = more binding, comparable within an allelic series)"
ACCCGGGC,binding signal,SHOX,"7.15 upbm affinity estimate (log intensity, higher = more binding, comparable within an allelic series)"
CGGGCTCC,binding signal,PRRX1,"8.95 upbm affinity estimate (log intensity, higher = more binding, comparable within an allelic series)"
same,binding signal,HOXB6 [9],"8.71 upbm affinity estimate (log intensity, higher = more binding, comparable within an allelic series)"
same,binding signal,HOXA2 [11],"6.41 upbm affinity estimate (log intensity, higher = more binding, comparable within an allelic series)"
same,binding signal,HOXB9 [4],"7.77 upbm affinity estimate (log intensity, higher = more binding, comparable within an allelic series)"
same,binding signal,MSX2 [12],"9.06 upbm affinity estimate (log intensity, higher = more binding, comparable within an allelic series)"
same,binding signal,HOXA2 [13],"9.88 upbm affinity estimate (log intensity, higher = more binding, comparable within an allelic series)"
same,binding signal,MSX2 [14],"8.79 upbm affinity estimate (log intensity, higher = more binding, comparable within an allelic series)"
same,binding signal,HOXB9 [5],"7.82 upbm affinity estimate (log intensity, higher = more binding, comparable within an allelic series)"
same,binding signal,MSX2 [15],"8.87 upbm affinity estimate (log intensity, higher = more binding, comparable within an allelic series)"
same,binding signal,HOXA2 [16],"10.2 upbm affinity estimate (log intensity, higher = more binding, comparable within an allelic series)"
same,binding signal,HOXA2 [17],"6.39 upbm affinity estimate (log intensity, higher = more binding, comparable within an allelic series)"
same,binding signal,VAX1,"6.27 upbm affinity estimate (log intensity, higher = more binding, comparable within an allelic series)"
same,binding signal,HOXB6 [10],"8.31 upbm affinity estimate (log intensity, higher = more binding, comparable within an allelic series)"
